This passage reports normalized growth results from PubChem BioAssay AID1159580 (chemical genetic matrix, 2015).

This test can be described thus: chemical genetic growth profiling, strain panel (AID 1159580).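 Note: tested at 20 µM; growth read once vehicle control cultures reached saturation at 30 °C; 1 = growth at the plate median or of vehicle wells.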 The following applies: growth OD.
Where [1] appears, read: S. cerevisiae deletion strains, locus YGR078C, strain PAC10, stronger effect = lower value.
The mark [2] stands for this setting: S. cerevisiae deletion strains, locus YPL055C, strain LGE1, stronger effect = lower value.

Screen size: about 5,500 compounds; about 2,000 (36%) were called active. About 18% were inconclusive and are not listed. The list shows a part of the results. A number with no mark means an inactive call. Cut-off read from the data, not from the text of the source: active = normalized growth mostly below about 0.91 (no sharp cut-off); inconclusive = no clear call, values can overlap the other calls; inactive = mostly above about 0.92.

With `Cc1cc(NC(=O)C(Cl)(Cl)Cl)n(-c2ccccc2)n1`, the normalized growth (S. cerevisiae deletion strains, locus YAL013W, strain DEP1, stronger effect = lower value) was 0.984; the normalized growth (S. cerevisiae deletion strains, locus YBR229C, strain ROT2, stronger effect = lower value) is 0.987; the normalized growth (S. cerevisiae deletion strains, locus YDL101C, strain DUN1, stronger effect = lower value) was 0.995; the normalized growth (S. cerevisiae deletion strains, locus YDL134C, strain PPH21, stronger effect = lower value) was 0.936; the normalized growth (S. cerevisiae deletion strains, locus YDR150W, strain NUM1, stronger effect = lower value) was 0.898; the normalized growth (S. cerevisiae deletion strains, locus YEL061C, strain CIN8, stronger effect = lower value) is 0.994. Also, the normalized growth is 0.984 under setting [1]; 0.888 (S. cerevisiae deletion strains, locus YHR030C, strain SLT2, stronger effect = lower value); 0.97 (S. cerevisiae deletion strains, locus YHR087W, strain rtc3, stronger effect = lower value); 0.979 (S. cerevisiae deletion strains, locus YJL187C, strain SWE1, stronger effect = lower value); 0.987 (S. cerevisiae deletion strains, locus YJR043C, strain POL32, stronger effect = lower value); 1 (S. cerevisiae deletion strains, locus YJR075W, strain HOC1, stronger effect = lower value). The normalized growth (S. cerevisiae deletion strains, locus YLR039C, strain RIC1, stronger effect = lower value) was 0.678 (active); the normalized growth (S. cerevisiae deletion strains, locus YLR058C, strain SHM2 (second series), stronger effect = lower value) is 0.985; the normalized growth (S. cerevisiae deletion strains, locus YLR085C, strain ARP6, stronger effect = lower value) is 0.948; the normalized growth (S. cerevisiae deletion strains, locus YLR262C, strain YPT6, stronger effect = lower value) was 0.728 (active); the normalized growth (S. cerevisiae deletion strains, locus YML094W, strain GIM5, stronger effect = lower value) was 1.02; the normalized growth (S. cerevisiae deletion strains, locus YMR219W, strain ESC1, stronger effect = lower value) was 0.991. Besides, the normalized growth by setting is: (S. cerevisiae deletion strains, locus YMR263W, strain SAP30, stronger effect = lower value) 0.982; (S. cerevisiae deletion strains, locus YMR307W, strain GAS1, stronger effect = lower value) 1.02; (S. cerevisiae deletion strains, locus YNL128W, strain TEP1, stronger effect = lower value) 0.975; (S. cerevisiae deletion strains, locus YNL153C, strain GIM3, stronger effect = lower value) 1; (S. cerevisiae deletion strains, locus YNL298W, strain CLA4 (second series), stronger effect = lower value) 0.978; (S. cerevisiae deletion strains, locus YNL322C, strain KRE1, stronger effect = lower value) 0.97. Further, the normalized growth reads like this: (S. cerevisiae deletion strains, locus YNR030W, strain Alg12, stronger effect = lower value) 0.974; (S. cerevisiae deletion strains, locus YOL006C, strain TOP1, stronger effect = lower value) 0.864; under setting [2], 1.04; (S. cerevisiae deletion strains, locus YPL241C, strain CIN2, stronger effect = lower value) 1; (S. cerevisiae deletion strains, locus YPR135W, strain CTF4, stronger effect = lower value) 0.838; (S. cerevisiae strains, strain wild type, stronger effect = lower value) 0.96.
For the compound `CN(C)CC[C@@H](c1ccc(Cl)cc1)c1ccccn1`, the normalized growth by setting is: (S. cerevisiae deletion strains, locus YAL040C, strain CLN3, stronger effect = lower value) 1; (S. cerevisiae deletion strains, locus YDR363W, strain ESC2, stronger effect = lower value) 1; (S. cerevisiae deletion strains, locus YER002W, strain NOP16, stronger effect = lower value) 0.998; under setting [1], 1.01; (S. cerevisiae deletion strains, locus YNL175C, strain NOP13, stronger effect = lower value) 1.01; (S. cerevisiae deletion strains, locus YNL197C, strain WHI3, stronger effect = lower value) 1. For the same compound, the normalized growth reads like this: (S. cerevisiae deletion strains, locus YNL224C, strain SQS1, stronger effect = lower value) 0.999; (S. cerevisiae deletion strains, locus YOR083W, strain WHI5 (second series), stronger effect = lower value) 1.01; under setting [2], 1.01.
